Experimental data from PubChem BioAssay AID624101 (Broad Institute, 2012).
Screen size: about 70,000 compounds; about 120 (0.17%) were called active. Rule as the data show it: active = inhibition above about 34%; inconclusive = no clear call, values can overlap the other calls; inactive = below about 11%. The sample as a whole holds a higher share of actives than the screen did.

The compounds below were run against Isocitrate dehydrogenase [NADP] cytoplasmic (Homo sapiens) (UniProt O75874) (assay: PubChem AID 624101). Settings: IDH1 R132H reductase, diaphorase/resazurin fluorescence, 60 min; at 10 µM; active compounds read high.
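Also: 0% = DMSO and 100% = no enzyme.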

Isocitrate dehydrogenase [NADP] cytoplasmic (Homo sapiens), sequence (O75874 whole entry R132H): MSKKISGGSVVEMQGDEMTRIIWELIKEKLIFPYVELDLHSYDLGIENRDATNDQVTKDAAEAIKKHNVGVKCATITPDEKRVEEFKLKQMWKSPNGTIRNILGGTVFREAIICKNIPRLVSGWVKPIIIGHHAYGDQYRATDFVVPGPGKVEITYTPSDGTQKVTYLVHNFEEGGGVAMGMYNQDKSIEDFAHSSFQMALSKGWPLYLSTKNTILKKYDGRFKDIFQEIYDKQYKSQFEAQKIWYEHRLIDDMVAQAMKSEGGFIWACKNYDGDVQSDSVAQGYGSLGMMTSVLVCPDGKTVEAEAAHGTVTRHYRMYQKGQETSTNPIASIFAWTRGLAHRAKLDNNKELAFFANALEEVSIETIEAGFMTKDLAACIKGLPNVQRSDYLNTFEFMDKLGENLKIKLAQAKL

Row | SMILES | inhibition
1 | CO[C@@H]1CN(C)C(=O)c2ccc(NC(=O)c3ccc(F)cc3)cc2OC[C@H](C)N(C)C[C@H]1C | 0.002% (inactive)
2 | CCC(=O)N(C)C[C@@H]1Oc2cc(C#CC(C)(C)O)ccc2S(=O)(=O)N([C@@H](C)CO)C[C@@H]1C | -1.91% (inactive)
3 | COCC(=O)Nc1ccc2c(c1)OC[C@@H](C)N(C(=O)c1cnccn1)C[C@H](C)[C@@H](OC)CN(C)C2=O | 0.0305% (inactive)
4 | C[C@H](NC(=O)C[C@@H]1CC[C@@H](NC(=O)Cc2ccccn2)[C@@H](CO)O1)c1ccccc1 | 0.0085% (inactive)
5 | CO[C@@H]1CN(C)C(=O)c2ccc(NS(C)(=O)=O)cc2OC[C@H](C)NC[C@H]1C | 0.02% (inactive)
6 | O=C(C[C@H]1C[C@@H]2c3cc(NC(=O)c4cccnc4)ccc3O[C@@H]2[C@H](CO)O1)NCc1ccccn1 | -0.419% (inactive)
7 | Cc1ccc(S(=O)(=O)N[C@H]2CC[C@H](CC(=O)NCc3ccccc3F)O[C@@H]2CO)cc1 | -0.113% (inactive)
8 | O=C(NCC[C@H]1CC[C@H](NC(=O)C2CC2)[C@@H](CO)O1)c1ccc(F)cc1 | 0.372% (inactive)
9 | CO[C@H]1CN(C)C(=O)c2cc(NS(C)(=O)=O)ccc2OC[C@H](C)N(C(=O)C2CCCC2)C[C@H]1C | 0.272% (inactive)
10 | Cc1noc(C)c1S(=O)(=O)Nc1ccc2c(c1)C(=O)N([C@H](C)CO)C[C@H](C)[C@H](CN(C)S(C)(=O)=O)OCCCC[C@H](C)O2 | 2.45% (inactive)
11 | O=C(N[C@@H]1CC[C@@H](CCNS(=O)(=O)c2ccccc2Cl)O[C@@H]1CO)c1ccccc1 | -0.485% (inactive)
12 | C[C@H]1CN([C@@H](C)CO)C(=O)c2cc(-c3ccccc3F)cnc2O[C@H]1CN(C)C(=O)C1CCOCC1 | 0.288% (inactive)
13 | COCC(=O)Nc1ccc2c(c1)[C@H]1C[C@H](CC(=O)OC)O[C@@H](CO)[C@H]1O2 | -0.0115% (inactive)
14 | CCC(=O)Nc1ccc2c(c1)C(=O)N(C)C[C@H](OC)[C@H](C)CN(C(=O)C1CCC1)[C@@H](C)CO2 | 0.203% (inactive)
15 | COc1ccccc1S(=O)(=O)N[C@@H]1C=C[C@H](CC(=O)N2CCN(C)CC2)O[C@@H]1CO | 0.0315% (inactive)
16 | O=C(N[C@H]1CC[C@@H](CCNS(=O)(=O)c2ccccc2)O[C@H]1CO)c1cccnc1 | -0.222% (inactive)
17 | O=C(Nc1ccc2c(c1)[C@@H]1C[C@H](CC(=O)N3CCOCC3)O[C@@H](CO)[C@@H]1O2)C1CCOCC1 | -1% (inactive)
18 | COc1ccc(CNC(=O)C[C@@H]2CC[C@H](NC(=O)c3cccc(F)c3)[C@H](CO)O2)cc1 | 0.0345% (inactive)
19 | CO[C@@H]1CN(C)C(=O)c2ccc(NS(=O)(=O)c3ccc(Cl)cc3)cc2OC[C@H](C)N(C(=O)NC(C)C)C[C@H]1C | 0.21% (inactive)
20 | C[C@@H]1CN([C@@H](C)CO)S(=O)(=O)c2ccc(C#Cc3ccccc3)cc2O[C@@H]1CN(C)C(=O)C1CC1 | -0.265% (inactive)

Row | SMILES | inhibition
21 | CCC(=O)Nc1ccc2c(c1)C(=O)N(C)C[C@@H](OC)[C@H](C)CN(Cc1ccccc1C(=O)O)[C@@H](C)CO2 | -0.502% (inactive)
22 | CO[C@@H]1CN(C)C(=O)c2cc(NC(C)=O)ccc2OC[C@H](C)N(Cc2ccccc2F)C[C@@H]1C | -0.198% (inactive)
23 | Cc1ccc(S(=O)(=O)N[C@H]2CC[C@H](CC(=O)O)O[C@H]2CO)cc1 | -0.244% (inactive)
24 | CO[C@@H](CN(C)C(=O)c1cnccn1)[C@H](C)CN([C@H](C)CO)S(=O)(=O)c1ccc(C)cc1 | 0.027% (inactive)
25 | CO[C@H]1CN(C)C(=O)c2cc(NC(=O)Nc3ccccc3)ccc2OC[C@@H](C)N(C(=O)Nc2c(C)noc2C)C[C@@H]1C | -0.138% (inactive)
26 | CO[C@H]1CN(C)C(=O)c2ccc(NS(=O)(=O)c3ccccc3C)cc2OC[C@H](C)NC[C@H]1C | -0.186% (inactive)
27 | CO[C@H]1CN(C)C(=O)c2ccc(NC(=O)Nc3ccc4c(c3)OCO4)cc2OC[C@H](C)NC[C@H]1C | -0.152% (inactive)
28 | O=C(N[C@@H]1CC[C@@H](CCn2cc(-c3ccccn3)nn2)O[C@@H]1CO)c1ccccc1 | 0.105% (inactive)
29 | C[C@@H]1CN([C@H](C)CO)C(=O)c2cc(C#CC3CC3)cnc2O[C@@H]1CN(C)Cc1cccc(C(=O)O)c1 | -0.167% (inactive)
30 | Cc1ccc(S(=O)(=O)NCC[C@@H]2CC[C@H](NC(=O)c3ccccn3)[C@H](CO)O2)cc1 | -0.387% (inactive)
31 | O=C(NCC[C@H]1CC[C@@H](NC(=O)c2cnccn2)[C@H](CO)O1)Nc1ccc(Cl)cc1 | -0.362% (inactive)
32 | COc1ccc(C(=O)Nc2ccc3c(c2)C(=O)N(C)C[C@@H](OC)[C@H](C)CN(C(C)=O)[C@@H](C)CO3)cc1 | 0.119% (inactive)
33 | O=C(Cc1ccncc1)NCC[C@H]1CC[C@@H](NC(=O)Nc2ccc(Cl)cc2)[C@@H](CO)O1 | 0.092% (inactive)
34 | COCCNC(=O)C[C@H]1C=C[C@@H](NS(=O)(=O)c2ccc(C)cc2)[C@@H](CO)O1 | -0.16% (inactive)
35 | CC(=O)N[C@H]1CC[C@H](CCNC(=O)C2CC2)O[C@H]1CO | 0.591% (inactive)
36 | CC(C)NC(=O)N[C@H]1CC[C@H](CC(=O)NC2Cc3ccccc3C2)O[C@H]1CO | 0.112% (inactive)
37 | CN(C)CCCNC(=O)C[C@@H]1C=C[C@H](NC(=O)Cc2cccnc2)[C@H](CO)O1 | 0.394% (inactive)
38 | O=C(C[C@@H]1C[C@@H]2c3cc(NS(=O)(=O)c4ccc(F)cc4)ccc3O[C@@H]2[C@H](CO)O1)N1CCCCC1 | 0.296% (inactive)
39 | COc1ccccc1CNC(=O)C[C@H]1C[C@@H]2c3cc(NC(=O)c4ccc5c(c4)OCO5)ccc3O[C@@H]2[C@H](CO)O1 | -0.69% (inactive)
40 | CO[C@H]1CN(C)C(=O)c2cc(NC(C)=O)ccc2OC[C@H](C)N(C(=O)C2CC2)C[C@H]1C | -0.354% (inactive)
